Compounds with a hit are over-represented: about 1.4% of the library has one in this group of screens.
ERAP1 inh = inhibitors of human ERAP1 aminopeptidase; actives 0.15% (n = 340,000); recombinant ERAP1, Leu-AMC fluorescence, 60 min; inhibition, % at 10.7 µM;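 active = mean replicate inhibition of at least 30%, or all replicates individually reaching that 30% level; inactive = mean below 30% and not every replicate reaching it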;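 note: 0% = neutral control wells and 100% = L-leucinethiol positive control wells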
RAD54 inh = inhibitors of human RAD54 branch migration. inhibition, % at 10.4 µM. AID 602329. Q92698. RAD54 Holliday junction branch migration, FAM/BHQ fluorescence. actives 0.14% (n = 360,000);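 active = mean normalized replicate activity at least 40 and at least half of replicates scoring 40 or more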;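 note: 0% = median of neutral control wells and 100% = median of positive control wells; inhibitors cause a drop in the FAM fluorescence signal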
PGC1a acetyl inh = lowers PGC1a acetylation signal in U2OS cells | inhibition, % at 15.6 µM | actives 0.17% (n = 350,000) | AlphaScreen anti-acetyl-lysine; with virally co-expressed GCN5 acetyltransferase;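 active = every replicate shows inhibition of at least 40%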;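 note: 0% = neutral control wells and 100% = positive control wells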
MLL AF4-AF9 inh = MLL-AF4/AF9 protein interaction inhibition | P42568 | AlphaScreen, biotin-AF4 peptide binding to FLAG-AF9 | inhibition, % at 10 µM | actives 0.47% (n = 350,000);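 active = every replicate reaching a set inhibition limit, whatever the replicate mean, cut at about 25% in these data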;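 note: 0% = plate neutral control median and 100% = total signal loss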
GSIS activator = primary screen for activators of insulin secretion dependent on glucose, INS-1E cells, GLuc reporter luminescence; INS-1E GLuc reporter insulin secretion, 2-3 h; activation, % at 16.6 µM; actives 0.61% (n = 370,000);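 active = lowest replicate activation of at least 40%, so every replicate reaches that level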;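 note: 0% = median of neutral control wells and 100% = median of IBMX positive control wells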
RAD52 anneal inh = RAD52 (human) annealing inhibition | P43351 | recombinant RAD52 DNA annealing, FRET fluorescence | inhibition, % at 18.7 µM | actives 0.46% (n = 360,000) | AID 651710;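 active = every replicate showing at least 50% inhibition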
Target sequence (P43351 whole entry, looked up): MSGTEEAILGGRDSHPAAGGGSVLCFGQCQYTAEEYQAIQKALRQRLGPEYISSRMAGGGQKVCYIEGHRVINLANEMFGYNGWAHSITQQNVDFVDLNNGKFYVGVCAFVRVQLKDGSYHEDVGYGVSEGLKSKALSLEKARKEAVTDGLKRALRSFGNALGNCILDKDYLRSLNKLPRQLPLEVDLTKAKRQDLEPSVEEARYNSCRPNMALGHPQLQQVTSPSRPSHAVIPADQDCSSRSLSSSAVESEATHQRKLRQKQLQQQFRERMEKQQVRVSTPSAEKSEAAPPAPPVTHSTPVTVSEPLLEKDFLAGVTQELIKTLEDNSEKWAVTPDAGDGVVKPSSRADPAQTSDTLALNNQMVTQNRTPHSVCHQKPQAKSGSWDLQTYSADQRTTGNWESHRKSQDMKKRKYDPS
Active calls of the source: *; ? = inconclusive; . = not tested or not shown.

SMILES | ERAP1 inh | RAD54 inh | PGC1a acetyl inh | MLL AF4-AF9 inh | GSIS activator | RAD52 anneal inh
C[C@H](CO)N1C[C@H](C)[C@@H](CN(C)C(=O)c2ccccn2)Oc2ncc(-c3ccccc3F)cc2C1=O | 0 | 8 | -7 | 0 | 12 | 9
CCN(CC)CCNC(=O)c1ccc(NC(=O)c2ccc(-n3cncn3)c([N+](=O)[O-])c2)cc1 | 100* | . | . | 0 | . | 2
c1cc(-c2ccc(C3[C@H]4CNC[C@@H]3N4CC3CCCC3)cc2)ccn1 (stereo partly drawn) | 0 | . | . | 42* | 14 | 22
O=C1O[C@H](c2ccccc2)[C@H](c2ccccc2)N2[C@H]1[C@@H](C(=O)N1CCN(c3ncccn3)CC1)[C@]1(C(=O)Nc3ccccc31)[C@H]2c1ccc(O)cc1 | -1 | -8 | 5 | -1 | . | 10
CCOC(=O)C1=C(C)NC(C)=C(C(=O)OCC)C1C | 34* | . | . | -8 | -23 | -8
O=C(Nc1ccnn1C1CCN(C2CCCC2)CC1)c1ccccc1Cl | 0 | -3 | 1 | -2 | 14 | -1
CO[C@H]1CN(C)C(=O)c2ccc(NC(=O)C3CCCC3)cc2OC[C@H](C)NC[C@@H]1C | -2 | . | 3 | -6 | 15 | -6
O=C(Cc1csc(NC(=O)c2ccccc2)n1)NO | 2 | -5 | 10 | 4 | 57* | -5
CCN1C(=O)c2cccc3cccc1c23 | 44* | -8 | 1 | 3 | 9 | 0
Cc1ccc(C(=O)NCCN2C3=NC[C@H](Cc4ccc(O)cc4)N3C[C@H]2Cc2ccc(O)cc2)cc1Br | 1 | 12 | . | 29* | 28 | 26
COc1ccc(C(=O)/C(=C\c2ccco2)N2C=CC=CC2=C(C#N)C#N)cc1 | . | -1 | 71* | . | . | .
COc1cc(CNCCc2ccccc2)cc(Cl)c1OCc1ccccc1 | -6 | 17 | -8 | -1 | 122* | 20
CCN(CC)Cc1cc(Nc2c3ccccc3nc3c4ccccc4n(C)c23)cc(CN(CC)CC)c1O | -23 | . | -7 | 55* | -30 | 106*
CC(C)[C@H](NC(=O)[C@H](CCCN=C(N)N)NC(=O)NC(Cc1ccccc1)C(=O)O)C(=O)NC(C=O)CCCN=C(N)N (stereo partly drawn) | 35* | -1 | 3 | -10 | . | 11
CO[C@H](CN(C)S(=O)(=O)c1ccc(Cl)cc1)[C@@H](C)CN(Cc1ccccc1Cl)[C@@H](C)CO | 1 | 1 | -18 | -20 | -27 | 2
O=C1CSC(c2ccc([N+](=O)[O-])cc2)N1C1CCCCC1 (stereo not drawn) | -1 | . | . | -11 | 87* | -2
CC(C)c1ccc(NC(=O)Nc2nc(C(N)C3CCCCC3)cs2)cc1 (stereo not drawn) | 18 | -2 | 5 | ? | -29 | -62
Cc1c(O)cnc2nn(-c3ccccc3)c(=N)n12 | 1 | . | . | 4 | 42* | -12
COc1ccc(/C=N/Nc2ccc(C(F)(F)F)cc2[N+](=O)[O-])cc1 | . | . | . | . | 45* | .
COc1ccc(N2CCN(CC(O)COC(c3ccccc3)c3ccccc3)CC2)cc1 (stereo not drawn) | 0 | -4 | . | 16 | -23 | -9
O=C(NCCC1=CCCCC1)C(=O)NCC(c1ccco1)N1CCN(c2ccccc2)CC1 (stereo not drawn) | . | . | . | . | 126* | .
C[C@@H]1CN([C@@H](C)CO)S(=O)(=O)c2ccc(C#Cc3ccc(F)cc3)cc2O[C@@H]1CN(C)C(=O)CN(C)C | 1 | 12 | -3 | 12 | 34 | 50
Cc1ccccc1CSc1nnnn1-c1ccc(C(N)=O)cc1 | -1 | 9 | -1 | 0 | 15 | 10
CCn1c(C)nc2cc(S(=O)(=O)C(F)F)ccc21 | . | -1 | 14 | . | 19 | .
COc1ccc2c3c(n(C)c2c1)[C@H](CO)N(C(=O)CN(C)C)CC31CN(C(=O)C2CCC2)C1 | . | . | -2 | 1 | 6 | .
SMILES | ERAP1 inh | RAD54 inh | PGC1a acetyl inh | MLL AF4-AF9 inh | GSIS activator | RAD52 anneal inh
Cc1[nH]c2ccccc2c1C(=O)/C=C/c1ccccc1 | . | 5 | 71* | . | . | .
CN(C)c1cc(NC(=O)CN2CCCC2)c2ccccc2n1 | -4 | 78* | . | 0 | . | 36
C[C@H](CO)N1C[C@H](C)[C@H](CN(C)S(C)(=O)=O)Oc2c(NC(=O)c3cnccn3)cccc2C1=O | 1 | -3 | -7 | -7 | 7 | -3
O=C(Nc1ccc(SC(F)F)cc1)c1cccc2nc3ccccc3nc12 | . | 1 | 5 | . | 82* | .
C[C@@H]1CN([C@@H](C)CO)C(=O)c2cc(NC(=O)c3ccccc3)ccc2O[C@@H](C)CCCCO[C@H]1CN(C)CC1CCCCC1 | 0 | 0 | 13 | 27* | -13 | 6
CO[C@H](CN(C)S(=O)(=O)c1ccc(Cl)cc1)[C@H](C)CN([C@@H](C)CO)S(=O)(=O)c1cccc(Cl)c1 | -2 | 4 | -34 | 1 | -33 | -2
Cc1noc(C)c1NC(=O)N(C)C[C@H]1Oc2cc(C#CCC3CCCC3)ccc2S(=O)(=O)N([C@@H](C)CO)C[C@@H]1C | -2 | -3 | -8 | 8 | -4 | 5
CN(C)CCNc1ncnc2ccccc12 | 1 | 1 | -11 | . | 2 | -1
Cn1c(NC(=O)c2ccccc2F)cc(=O)n(C)c1=O | 4 | -20 | 3 | -10 | 0 | -20
O=C(C[C@@H]1CC[C@@H]2[C@H](COC[C@@H](O)CN2S(=O)(=O)c2ccccc2)O1)NCc1ccc(-c2ccccc2)cc1 | 1 | -5 | -7 | 24 | -2 | 89*
O=C(NN=C1c2ccccc2-c2ccccc21)c1ccccc1Br | 0 | 9 | 66* | 1 | 6 | -9
Cc1ccc2c(c1)c1c(n2CC(O)CNC2CCCCC2)CCCC1 (stereo not drawn) | . | 7 | -17 | 30* | -13 | 25
O=C(Nc1ccccc1F)N1C[C@@H]2[C@H](c3ccccc31)[C@@H](CO)N2C(=O)Cc1ccccc1 | -3 | 4 | 0 | 0 | -8 | -13
COc1cc2c(cc1OC)-c1cc(NC3CCCCC3)nc(=O)n1CC2 | . | 2 | -1 | . | 72* | .
CN=c1scc(-c2ccc(F)cc2)n1/N=C/c1ccc(O)c(O)c1 | 12 | . | -3 | 59* | 0 | 0
C[C@@H]1CCCCO[C@H](CN(C)C(=O)Nc2ccc(C(F)(F)F)cc2)[C@H](C)CN([C@H](C)CO)C(=O)c2cc(N(C)C)ccc2O1 | 0 | 5 | 2 | 17 | 12 | 37
O=C1C(N2CCOCC2)=C(n2nnc3ccccc32)C(=O)c2ccccc21 | . | -2 | 61* | . | . | .
COc1ccc2c3c([nH]c2c1)[C@@H](CO)N(C(=O)CN(C)C)CC31CCN(Cc2ccccc2)CC1 | . | . | . | . | -8 | .
OC(COCC1COc2ccccc2O1)CN1CCN(c2ccccc2)CC1 (stereo not drawn) | . | 1 | 5 | . | . | .
CC(C)[C@H]1C(=O)N[C@@H](c2ccc3c(c2)OCO3)CC=CC[C@@H](C)Oc2ccccc2C(=O)N1C (mixture of isomers) | . | . | . | . | -17 | .
CCOC(=O)Cn1c(=NC(=O)c2sc3ccccc3c2Cl)sc2cc(S(N)(=O)=O)ccc21 | . | 1 | 18 | . | 71* | .
C[C@@H]1CN([C@H](C)CO)C(=O)CCCn2cc(nn2)CO[C@@H]1CN(C)Cc1ccc(C(F)(F)F)cc1 | . | . | 3 | . | -9 | .
CCC(C)(CC(=O)Nc1nccs1)c1ccccc1 (stereo not drawn) | -2 | -13 | -16 | 0 | 41* | -17
CO[C@@H]1CN(C)C(=O)c2ccc(NC(=O)Nc3cc(Cl)cc(Cl)c3)cc2OC[C@H](C)NC[C@@H]1C | -4 | 8 | -14 | 12 | -7 | 58*
Cc1cc(S(=O)(=O)c2ccc([N+](=O)[O-])cn2)ccc1Br | . | . | -135 | -1 | 15 | 17

Screening results from PubChem.
